Experimental data from PubChem BioAssay (NCATS).
Inconclusive results are not listed. Calls of active or inactive are those of the source. Calls follow the shape of the dose curve; as a rule, active = well fitted curve in the direction sought with a large enough effect; inconclusive = small, poorly fitted or top-dose-only effect, or another doubt; inactive = no such curve, though single readings can be large; an effect the other way counts as inactive or inconclusive.

Assays:
UISO = assay: qHTS assay to identify novel small-molecules to repurpose for Merkel cell carcinoma treatment (AID 1296009); conditions: MCC and control cell lines, CellTiter-Glo viability, 72 h; series mostly up to 46 µM; also: nearly all actives have a fitted effect of over 60% in size
Procedure, shortened: (§1)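 Cell viability, measured as CellTiter-Glo luminescence, was normalized between DMSO and no-cell wells. The cells had been exposed to 8- or 11-point compound dilutions for 72 hr at 37 degree celsius.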

WaGa = assay: as above; conditions: MCC and control cell lines, CellTiter-Glo viability, 72 h; series mostly up to 46 µM
Procedure, shortened: as §1

C33A = assay: Primary qHTS to identify gynecologic anti-cancer compounds using libraries of approved drugs and bioactive compounds (AID 1345084); conditions: Gynecologic cancer cell panel viability, ATPlite luminescence, 48 h; series mostly up to 57.5 µM; also: nearly all actives have a fitted effect of over 55% in size; also: potency is read from the fitted curve at half-maximal effect
Procedure, shortened: (§2)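 Cell viability after 48 h drug treatment, ATPlite luminescence readout; five doses.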

CAOV3 = assay: as above; conditions: Gynecologic cancer cell panel viability, ATPlite luminescence, 48 h; series mostly up to 57.5 µM
Procedure, shortened: as §2

CASKI = assay: as above; conditions: Gynecologic cancer cell panel viability, ATPlite luminescence, 48 h; series mostly up to 57.5 µM
Procedure, shortened: as §2

Es-2 = assay: as above; conditions: Gynecologic cancer cell panel viability, ATPlite luminescence, 48 h; series mostly up to 57.5 µM
Procedure, shortened: as §2

HeLa = assay: as above; conditions: Gynecologic cancer cell panel viability, ATPlite luminescence, 48 h; series mostly up to 57.5 µM
Procedure, shortened: as §2

Hek293T = assay: as above; conditions: Gynecologic cancer cell panel viability, ATPlite luminescence, 48 h, control line for the selectivity index; series mostly up to 57.5 µM
Procedure, shortened: as §2

JEG-3 = assay: as above; conditions: Gynecologic cancer cell panel viability, ATPlite luminescence, 48 h; series mostly up to 57.5 µM
Procedure, shortened: as §2

Measured: Potency

CC(=O)O[C@H]1CC[C@@]2(C)C(=CC[C@@H]3[C@@H]2CC[C@]2(C)C(C(C)=O)=CC[C@@H]32)C1
inactive: all assays above

Cc1ccc(-c2ccccc2C#N)cc1
inactive: all assays above

CC(Oc1c(Cl)cccc1Cl)C1=NCCN1 (stereo not drawn)
inactive: all assays above

Cc1ccc2ccc(Cl)cc2n1
inactive: all assays above

CCCCC(CC)CNC(=O)CC(C)OC(=O)CCC(=O)O (stereo not drawn)
inactive: all assays above

CCCc1ccc(OCC(=O)N2CCN(C(=O)COc3ccc(CCC)cc3OC)CC2)c(OC)c1
inactive: all assays above

CCCCCN(CCCOC)C(=O)C(CCC(=O)O)NC(=O)c1ccc(Cl)c(Cl)c1 (stereo not drawn)
inactive: all assays above

CC(C)(C)C(=O)OCOC(=O)C1N2C(=O)CC2S(=O)(=O)C1(C)C (stereo not drawn)
inactive: all assays above

Cc1cnc(NS(=O)(=O)c2ccc(N)cc2)nc1
inactive: all assays above

O=C(CS(=O)Cc1ccco1)NC/C=C\COc1cc(CN2CCCCC2)ccn1 (stereo not drawn)
inactive: all assays above

CO[C@]1(NC(=O)CSC(F)F)C(=O)N2C(C(=O)O)=C(CSc3nnnn3CCO)CO[C@H]21
inactive: all assays above

C1N2CN3CN1CN(C2)C3
inactive: all assays above

CC1(C)OC(=O)Nc2ccc(Br)cc21
active: HeLa 10 µM
inactive: all other assays above

CNC(=O)c1cnn(-c2nc(N)c3ncn([C@@H]4O[C@H](CO)[C@@H](O)[C@H]4O)c3n2)c1
inactive: all assays above

CCCCC/C=C\C/C=C\CCCCCCCC(=O)NC(C)c1ccccc1 (stereo not drawn)
inactive: all assays above

CCN(CC)CCN
inactive: all assays above

CCN1C(=O)c2ccccc2C1Nc1ccc(OCCN2CCCCC2)cc1 (stereo not drawn)
inactive: all assays above

Cc1cc(O)c2c(O)c3c(O)cccc3cc2c1
inactive: all assays above

CCc1cccc2c(CCO)c[nH]c12
inactive: all assays above

CN(C)CCCOC1(Cc2ccccc2)CCCCCC1
inactive: all assays above

CC(C)(C)CC(=O)OCC(=O)[C@@]1(O)CC[C@H]2[C@@H]3CCC4=CC(=O)C=C[C@]4(C)[C@H]3[C@@H](O)C[C@@]21C
inactive: all assays above

CN1CC(=O)N2[C@H](c3ccc4c(c3)OCO4)c3[nH]c4ccccc4c3C[C@@H]2C1=O
inactive: all assays above

O=C(O)Cc1ccccc1Oc1ccc(Cl)cc1Cl
inactive: all assays above

Cc1cccc(C)c1NC(=O)c1cc(S(N)(=O)=O)c(Cl)cc1O
inactive: all assays above

O=C(O)c1[nH]n(-c2ccc(S(=O)(=O)O)cc2)c(=O)c1N=Nc1ccc(S(=O)(=O)O)cc1
inactive: all assays above

NS(=O)(=O)c1cc2c(cc1Cl)CN(C1CCCCC1)C2=O
inactive: all assays above

CCc1cc(S(=O)(=O)O)c2cc(C(C)C)cccc1-2
inactive: all assays above

O=C(CCCCC(=O)Nc1c(I)cc(I)c(C(=O)O)c1I)Nc1c(I)cc(I)c(C(=O)O)c1I
inactive: all assays above

C[N+]1(C)CCC(OC(=O)C(O)(c2ccccc2)C2CCCC2)C1 (stereo not drawn)
inactive: all assays above

O=C(O)c1ccccc1S
inactive: all assays above

O=C(CCOCCOCCOCCOCCC(=O)Nc1c(I)cc(I)c(C(=O)O)c1I)Nc1c(I)cc(I)c(C(=O)O)c1I
inactive: all assays above

CC(=O)CC/C=C(\C)CC/C=C(\C)CC/C=C(\C)CCC=C(C)C
inactive: all assays above

CC(C)(Oc1ccc(Cl)cc1)C(=O)OCCCOC(=O)C(C)(C)Oc1ccc(Cl)cc1
inactive: all assays above

C[C@H]1C[C@@H]2[C@H]([C@@H](O)C[C@@]3(C)[C@H]2CC[C@]3(O)C(=O)CO)[C@@]2(C)C=CC(=O)C=C12
inactive: all assays above

Cc1oc(=O)oc1COC(=O)[C@@H]1N2C(=O)[C@@H](NC(=O)[C@H](N)c3ccccc3)[C@H]2SC1(C)C
inactive: all assays above

Nc1nnnn1-c1ccccc1
inactive: all assays above

CCN(CC)CC(=O)Nc1c(C)cccc1C(=O)OC
inactive: all assays above

COC(=O)c1ccc(NC(C)=O)cc1OC
inactive: all assays above

CC(C)NCCCC1(C(N)=O)c2ccccc2-c2ccccc21
inactive: all assays above

CO[C@@]1(NC(=O)CSC[C@@H](N)C(=O)O)C(=O)N2C(C(=O)O)=C(CSc3nnnn3C)CS[C@@H]21
inactive: all assays above

CSc1ccc(/C=C2/C(C)=C(CC(=O)O)c3cc(F)ccc32)cc1
inactive: all assays above

Cc1ccc2c(Cl)cc(Cl)c(O)c2n1
inactive: all assays above

C/C(=N\O)[C@@H](C)NCC(C)(C)CN[C@H](C)/C(C)=N/O
inactive: all assays above

C1=CC2C3C=CC(C3)C2C1 (stereo not drawn)
inactive: all assays above

CCOC(=O)C(=O)c1csc(NC=O)n1
inactive: all assays above

O=[N+]([O-])c1nccn1CO[C@@H](CO)[C@H](O)CO
inactive: all assays above

CN(CC1(C)CCCO1)S(=O)(=O)c1ccc(Cl)c(S(N)(=O)=O)c1 (stereo not drawn)
inactive: all assays above
